Experimental data from publication PMC5700166.

What was measured:
[1] = target: T1, GST-Nv-NF-kB (Ser allele) (Nematostella vectensis, UniProt A7UNT2 2-411); test: protein-binding microarray (PBM); PBM: ~300 nM protein, 6 mM HEPES pH 7.8, 80 mM KCl, 0.5 mM EDTA, 0.5 mM EGTA, 6% glycerol, 35 ng/ul poly-dIdC, 1% milk, 1 h, room temperature; Ap Aiptasia and Nv Nematostella (sea anemones) / Co Capsaspora / Aq Amphimedon (sponge) / Dm Drosophila / Hu human; RHD is the Rel homology domain; high values mean tight binding; settings: dsDNA, one strand shown
T1 sequence: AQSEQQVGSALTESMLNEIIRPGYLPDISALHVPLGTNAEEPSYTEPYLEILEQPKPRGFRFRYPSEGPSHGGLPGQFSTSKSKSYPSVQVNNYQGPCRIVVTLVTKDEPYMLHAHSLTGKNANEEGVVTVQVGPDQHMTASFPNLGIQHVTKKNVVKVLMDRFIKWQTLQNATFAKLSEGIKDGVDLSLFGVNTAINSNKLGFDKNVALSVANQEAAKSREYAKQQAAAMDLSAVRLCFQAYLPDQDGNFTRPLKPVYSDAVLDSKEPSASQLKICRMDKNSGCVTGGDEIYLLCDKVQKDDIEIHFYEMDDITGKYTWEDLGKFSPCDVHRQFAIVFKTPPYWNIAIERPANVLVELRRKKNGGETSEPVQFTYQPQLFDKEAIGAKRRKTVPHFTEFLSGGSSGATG

GST-Hu-p50 = GST-Hu-p50 (Homo sapiens, UniProt P19838 7-356); test: as above; settings: dsDNA, one strand shown
Sequence of GST-Hu-p50 (P19838 7-356): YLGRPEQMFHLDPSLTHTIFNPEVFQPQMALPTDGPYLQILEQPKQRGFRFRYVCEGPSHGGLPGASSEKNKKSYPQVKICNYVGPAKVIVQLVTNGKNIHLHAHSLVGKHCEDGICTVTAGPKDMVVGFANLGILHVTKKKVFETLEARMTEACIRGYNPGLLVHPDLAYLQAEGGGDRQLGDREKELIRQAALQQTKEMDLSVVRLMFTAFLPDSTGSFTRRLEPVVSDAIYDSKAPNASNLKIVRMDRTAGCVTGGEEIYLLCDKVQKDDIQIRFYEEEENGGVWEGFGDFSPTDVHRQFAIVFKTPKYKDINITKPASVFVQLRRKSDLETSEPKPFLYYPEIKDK

Sequence | binding signal [1] | binding signal (GST-Hu-p50)
CCGATTAACATCAGGGAGATTTATGATGTTAATCGGGTCTTGATTCGCTTGACGCTGCTG | 4.27 z-score | 4.86 z-score
CCGATTAACATCACGGGGGGTAATGATGTTAATCGGGTCTTGATTCGCTTGACGCTGCTG | 2.9 z-score | 2.48 z-score
CCGATTAACATCAGCGAATTCCCTGATGTTAATCGGGTCTTGATTCGCTTGACGCTGCTG | 4.46 z-score | 3.28 z-score
CCGATTAACATCAAGGAAAAACCTGATGTTAATCGGGTCTTGATTCGCTTGACGCTGCTG | 1.47 z-score | 1.12 z-score
CCGATTAACATCAAGAATTCCCGTGATGTTAATCGGGTCTTGATTCGCTTGACGCTGCTG | 5.52 z-score | 4.39 z-score
CCGATTAACATCATGCGGGAAAATGATGTTAATCGGGTCTTGATTCGCTTGACGCTGCTG | 4.76 z-score | 2.69 z-score
CCGATTAACATCAGAAATCCCACTGATGTTAATCGGGTCTTGATTCGCTTGACGCTGCTG | 1.91 z-score | 2.66 z-score
CCGATTAACATCAGGATTTTACCTGATGTTAATCGGGTCTTGATTCGCTTGACGCTGCTG | 3.67 z-score | 2.65 z-score
CCGATTAACATCAGGGAATTCGATGATGTTAATCGGGTCTTGATTCGCTTGACGCTGCTG | 4.38 z-score | 2.58 z-score
CCGATTAACATCAGGGCCCCCCCTGATGTTAATCGGGTCTTGATTCGCTTGACGCTGCTG | 3.34 z-score | 4.39 z-score
CCGATTAACATCACTTGGGAAACTGATGTTAATCGGGTCTTGATTCGCTTGACGCTGCTG | 2.07 z-score | 1.38 z-score
CCGATTAACATCAGGAAACTACCTGATGTTAATCGGGTCTTGATTCGCTTGACGCTGCTG | 3.83 z-score | 3.87 z-score
CCGATTAACATCAAATATTCCCATGATGTTAATCGGGTCTTGATTCGCTTGACGCTGCTG | 4.14 z-score | 2.88 z-score
CCGATTAACATCAAGGGAAACCCTGATGTTAATCGGGTCTTGATTCGCTTGACGCTGCTG | 4.43 z-score | 2.93 z-score
CCGATTAACATCAGGAGACTCCCTGATGTTAATCGGGTCTTGATTCGCTTGACGCTGCTG | 1.61 z-score | 1.93 z-score
CCGATTAACATCAGACATTCCCATGATGTTAATCGGGTCTTGATTCGCTTGACGCTGCTG | 2.32 z-score | 1.02 z-score
CCGATTAACATCAGAAAAAACCCTGATGTTAATCGGGTCTTGATTCGCTTGACGCTGCTG | 5.08 z-score | 4.96 z-score

Sequence | binding signal [1] | binding signal (GST-Hu-p50)
CCGATTAACATCAGGTTTTCCCATGATGTTAATCGGGTCTTGATTCGCTTGACGCTGCTG | 5.41 z-score | 3.27 z-score
CCGATTAACATCACCCACGAGGGTGATGTTAATCGGGTCTTGATTCGCTTGACGCTGCTG | 1.02 z-score | 2.01 z-score
CCGATTAACATCAAACAAACCCCTGATGTTAATCGGGTCTTGATTCGCTTGACGCTGCTG | 2.48 z-score | 3.95 z-score
CCGATTAACATCAGGGAATGACCTGATGTTAATCGGGTCTTGATTCGCTTGACGCTGCTG | 1.65 z-score | 2.08 z-score
CCGATTAACATCAGGGAAAACGATGATGTTAATCGGGTCTTGATTCGCTTGACGCTGCTG | 6.01 z-score | 2.13 z-score
CCGATTAACATCAGGGGGTAGAATGATGTTAATCGGGTCTTGATTCGCTTGACGCTGCTG | 4.04 z-score | 3.9 z-score
CCGATTAACATCAGGGAATGCACTGATGTTAATCGGGTCTTGATTCGCTTGACGCTGCTG | 2.1 z-score | 2.28 z-score
CCGATTAACATCAGGCAAGTCCCTGATGTTAATCGGGTCTTGATTCGCTTGACGCTGCTG | 3.07 z-score | 3.44 z-score
CCGATTAACATCAAGTACCCCCATGATGTTAATCGGGTCTTGATTCGCTTGACGCTGCTG | 3.01 z-score | 2.36 z-score
CCGATTAACATCACACCCCCCCCTGATGTTAATCGGGTCTTGATTCGCTTGACGCTGCTG | 3.66 z-score | 3.76 z-score
CCGATTAACATCAAATCTTTCCCTGATGTTAATCGGGTCTTGATTCGCTTGACGCTGCTG | 6.25 z-score | 3.68 z-score
CCGATTAACATCAAGTACCCCCCTGATGTTAATCGGGTCTTGATTCGCTTGACGCTGCTG | 4.15 z-score | 3.94 z-score
CCGATTAACATCAGGGGAAGGAATGATGTTAATCGGGTCTTGATTCGCTTGACGCTGCTG | 6.09 z-score | 3.5 z-score
CCGATTAACATCAGGGGGTTAACTGATGTTAATCGGGTCTTGATTCGCTTGACGCTGCTG | 4.34 z-score | 4.57 z-score
CCGATTAACATCACATTCTCCCCTGATGTTAATCGGGTCTTGATTCGCTTGACGCTGCTG | 5.45 z-score | 3.4 z-score
CCGATTAACATCAGGACAGTCCCTGATGTTAATCGGGTCTTGATTCGCTTGACGCTGCTG | 2.87 z-score | 4.04 z-score
